B1: design_607_777643b9-bd23-49d1-80ae-2b1434974efa_2469_dldesign_0_cycle1_af2pred (protein)
chain: KKITMEEQETLVNSSDDAAYYDVINTPEAAEKAKEAKATRDSLVAKWKAEDPEGGEKLKKVADHIYENSYKISKRILEEKKE
B2: design_607_777643b9-bd23-49d1-80ae-2b1434974efa_2358_dldesign_0_cycle1_af2pred (protein)
chain: MEEEAKRILEEAEKKAKEAEAIAKSGKNTKEAEKLAREALKLVKENAPIIPKEEALKAAKKALEVLFEATEAAN
B3: design_608_fd41b8f9-4da9-4c78-93ec-aaa316ed4933_161_dldesign_0_cycle1_af2pred (protein)
chain: ITEEQKKVAEKLVERAEEVGKKAIEAGYPELGKKVLELAKETRKALEVSAEEAAKKAAELAQLKAEAEFEIKK
B4: design_607_777643b9-bd23-49d1-80ae-2b1434974efa_2234_dldesign_0_cycle1_af2pred (protein)
chain: SAAVKAAAEKAIAAFEAVAKKAKKAAEEGAKPEEVEKLRKELEKARKAGKEVAKKAAADPELVKKLSNAAFEAYEAIAEAAFAA
B5: design_607_777643b9-bd23-49d1-80ae-2b1434974efa_2272_dldesign_0_cycle1_af2pred (protein)
chain: NTQKAADKFSEAVRNLREAAKLGGEEVKEMAEKAILAAADDPEKGVEQAEKLLKYVKENVSEEVAKLVEEALKNFKEMAKLLN
B6: design_607_777643b9-bd23-49d1-80ae-2b1434974efa_2300_dldesign_0_cycle1_af2pred (protein)
chain: GKKEEAKKYAEEAKKKIKELAKKAEKSTDEEEVKKLAEKARELAKKAIEYAKKELTPEEAAKVAKELSEAAHEAHEAAAIGLFNIRKK
B7: design_608_fd41b8f9-4da9-4c78-93ec-aaa316ed4933_199_dldesign_0_cycle1_af2pred (protein)
chain: AEEYRKKAKELAEKAKKYVEKLKADPENAEEYYKKAVEYIHKLYELAAEAESEGHPEVAKEIRELARKIGEEAKKAYEEVKA
B8: design_607_777643b9-bd23-49d1-80ae-2b1434974efa_2236_dldesign_0_cycle1_af2pred (protein)
chain: EAKKYAEKAEKLAKEAEESTDDYEKAKKYAEEARKYAKKAVAYAKANPEDKEAKELAKKAIEAAHKAQEALAEAKAN
B9: design_607_777643b9-bd23-49d1-80ae-2b1434974efa_2248_dldesign_0_cycle1_af2pred (protein)
chain: AAAEAAAKAKEAAKKAAAIAKEGIAKQEKAAKEGDAEKVREIAKEVRTKLAAEAKATPEGAKAYAAAAHDVYEAAAEYSQEAKKAK
B10: design_608_fd41b8f9-4da9-4c78-93ec-aaa316ed4933_71_dldesign_0_cycle1_af2pred (protein)
chain: AKEEKEKEIEKLKKKAERLAERAKKVAEEAEKAGFEEVAKKIKEKAKELEKAAESMKEDYEKGKKEASEKAGELSEVMAEAKYLLAKK
B11: design_607_777643b9-bd23-49d1-80ae-2b1434974efa_2203_dldesign_0_cycle1_af2pred (protein)
chain: SAVEKEKEELKKEVEEAKKEAEKVIAGGTLEEGAKVADKAYQLAAEAASLGPEAEDIEKEAREVARRLREYGKERRA
B12: design_608_fd41b8f9-4da9-4c78-93ec-aaa316ed4933_178_dldesign_0_cycle1_af2pred (protein)
chain: AATEEANKALLEAKEAIVDAYNEKYKLDPEEGKKLRKELLKKLAEAYASENAAEKLKEIKKEAKKLAEEYEKKN
B13: design_607_777643b9-bd23-49d1-80ae-2b1434974efa_2270_dldesign_0_cycle1_af2pred (protein)
chain: AAADATVDAAIAKLRALGKEYPEGADAFNQLADNLKKAAAKAKTPEAKIAAAKKAMATAEHILKTTKEAEERAKKRKEEEEK
B14: design_607_777643b9-bd23-49d1-80ae-2b1434974efa_2448_dldesign_0_cycle1_af2pred (protein)
chain: SAEEEAKKLLEEAKKLAEEAGKSKDPEEAEKLAREAIKLAEKAAKLGLKEEASKVAHLARENLAEAQYRYRKEKK
B15: design_607_777643b9-bd23-49d1-80ae-2b1434974efa_2298_dldesign_0_cycle1_af2pred (protein)
chain: VTPEELAEAAKKKDELLDAAFAALQAAKTVEEVEAVAKEFLAKAEELGKDPRYAAAAESFKKILTRMKEAAVKAIK
B16: design_608_fd41b8f9-4da9-4c78-93ec-aaa316ed4933_3_dldesign_0_cycle1_af2pred (protein)
chain: GMEEESKAYKEALDKLSELGKEAEKAAKKGNEEVRKKLLKLKEEAEKKLDEGFEKGKEAAKEAKKFIEEKLKEVKKLLKELE
B17: design_607_777643b9-bd23-49d1-80ae-2b1434974efa_2486_dldesign_0_cycle1_af2pred (protein)
chain: AAEKEAAKAEAAKLVEEAADAAVEKGAEGVEAIIKELEKAAKAASPEARVYYEKAIRTAKSLAEDVKELEN
B18: design_607_777643b9-bd23-49d1-80ae-2b1434974efa_2342_dldesign_0_cycle1_af2pred (protein)
chain: SEAQKEGKAFSAMMKTASEKGKELSKKTGTPLAEMAKIVQDIADAYAKGPEEIKKVAKTPEAKELATAAYDTYEKTYKA
B19: design_607_777643b9-bd23-49d1-80ae-2b1434974efa_2258_dldesign_0_cycle1_af2pred (protein)
chain: AAVEEAKAALKKRYEKALKLAKEASEELYKEVVEKYKEYVAAAEAAKDPAEKVAALTAGNAFMYELIAEARSEIERKKEE

molecular target: VTCN1, Q7Z7D3
Sequence (Q7Z7D3 whole entry): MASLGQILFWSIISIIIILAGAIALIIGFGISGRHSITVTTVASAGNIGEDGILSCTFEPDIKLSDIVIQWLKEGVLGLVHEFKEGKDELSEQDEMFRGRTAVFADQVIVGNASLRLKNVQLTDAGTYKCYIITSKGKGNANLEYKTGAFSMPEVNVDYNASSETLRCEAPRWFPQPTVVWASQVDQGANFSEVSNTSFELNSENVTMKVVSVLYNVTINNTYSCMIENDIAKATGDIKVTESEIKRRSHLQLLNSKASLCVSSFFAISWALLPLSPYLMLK

Binding in a display sort, inactive:
B1 not found, B2 not found, B3 not found, B4 not found, B5 not found, B6 not found, B7 not found, B8 not found, B9 not found, B10 not found, B11 not found, B12 not found, B13 not found, B14 not found, B15 not found, B16 not found, B17 not found, B18 not found, B19 not found

Reference: PMC13494018
